In PubChem BioAssay (NCI):
The panel holds about 83,000 compounds, 20% with a hit somewhere; the sample as a whole holds those more often.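 Single-dose data. Exposure time 48 hours. Values below 10 considered active.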 Values without a mark were called inactive. Activity calls are given as the source filed them.

What follows are compounds tested on UACC-62 melanoma (assay: NCI-60 one-dose screen, 48 h (100 = growth as untreated, 0 = no growth, -100 = all killed)). Details: 10 µM unless noted.
Protocol: Growth inhibition of the UACC-62 human tumor cell line is measured as a screen for anti-cancer activity. Cells are grown in 96 well plates and exposed to the test compound for 48 hours. Compounds are tested at a single concentration, which is 10^-5 M for most compounds. The reported endpoint is percent growth (GI% or GIPRCNT), where numbers from 0 - 100% represent growth inhibition, and numbers from -100% - 0 represent cell death. For example, a value of 40 represents 60% growth inhibition. A value of 0 means no net growth occurred over the course of the experiment. A value of -40 indicates 40% of cells at the beginning of the experiment died by the end of the experiment. A value of -100 means all cells are dead at the end of the experiment.
NCI-60 Human Tumor Cell Lines Screen was performed using the standard one-dose NCI protocol, which is described in more detail at https://dtp.cancer.gov/discovery_development/nci-60/default.htm.
Compounds with GIPRCNT values below 10 were considered active. Activity score was based on GIPRCNT using the following formula: […]
Score is 0 for GIPRCNT values of 100 or above, 50 for GIPRCNT values of 0, and 100 for GIPRCNT values of -100.

Structure (SMILES)	growth
N#Cc1c(-c2ccccc2)cc(-c2ccccc2)n(CCCCC(=O)NO)c1=O	2.89% (active)
COc1ccccc1/C=C/C(=O)Nc1ccc(F)cc1	89.8%
C=C1C(=O)O[C@@H]2C3C(=C(C)CC[C@@H]12)CC1O[C@]13C (stereo not given in full)	74.6% [6.75 µM]
COc1ccc(C/C(C)=C(\c2ccc(Cl)cc2)c2ccc(OCCCN(C)C)cc2)cc1	94.5%
C#CCOc1cccc(Nc2ncnc3c2ncn3C2CCN(C(=O)CCl)C2)c1 (stereo not given)	-66% (active)
CCCCNC(=O)c1ccc2c(c1)nc(-c1ccccc1)n2C1CCCCC1	87.3%
N[C@@H]1CCC[C@H]1NCCCCN1C(=O)c2cccc3cc([N+](=O)[O-])cc(c23)C1=O	66.3%
CCOC(=O)c1cnn(CC(C)O)c1NC(=O)NCc1ccccc1C(F)(F)F (stereo not given)	91.8%
COC(=O)c1ccc2cc(OC)c(OC)cc2c1	104%
CC(C)c1ccc2c(c1)CC[C@H]1[C@](C)(C(=O)OCC#CCN3CCCC3)CCC[C@]21C	55.4%
C=C1C(=O)O[C@H]2[C@H]1CC/C(COC(=O)NCc1ccc(Cn3c(=O)sn(-c4ccc(I)cc4)c3=O)cc1)=C\CC[C@@]1(C)O[C@@H]21	81.2%
CC12OC(CC(O)C1O)n1c3ccccc3c3c4c(c5c6ccccc6n2c5c31)C(=O)N(CCN1CCCC1)C4=O (stereo not given)	19.3%
COc1cc(C=Nc2oc(-c3ccccc3)c(-c3ccccc3)c2C#N)cc(CN2CCCC2)c1O	86.5%
Nc1ccc(-c2ccncc2)cc1NC(=O)N1CCCC1	91.7%
CCCCCCCCn1ccc2cc(NC(=O)CN=[N+]=[N-])ccc21	84.2%
CCOC(=O)C1=C(CC(O)c2ccc(OC)cc2OC)NC(=O)NC1c1ccccc1 (stereo not given)	89.8%
COc1cc(/C=C/C(=O)c2cccc(-n3cc(-c4ccc(Cl)cc4)[nH]c3=O)c2)ccc1O	64.3%
CC(O)CNC(Cc1ccccc1)c1ccc2c(c1)OCO2 (stereo not given)	91.4%
O=C1C=C(SCCO)C(=O)c2ccccc21	22.3%
O=C(NCCCCCCNC(=O)OCc1ccc2c(Cl)cc(Cl)c(O)c2n1)OCc1ccc2c(Cl)cc(Cl)c(O)c2n1	-94.3% (active)

Structure (SMILES)	growth
S=c1ccnc[nH]1	102%
COc1cc2c(cc1-c1c(C)noc1C)ncc1nc(CN3CCOCC3)n([C@H](C)COC(F)F)c12	17.4%
CSc1ccc2c3c(n(C[C@H](O)CO)c(=O)c2c1)-c1ccccc1C3=O	37.5%
O=C(/C=C/c1ccccc1)c1ccc(-n2cc(CN3CCN(c4cc5c(cc4F)c(=O)c(C(=O)O)cn5C4CC4)CC3)nn2)cc1	73.8%
COc1cc(C=C2C(=O)NC(=S)NC2=O)cc(CN2CCCC2)c1O	99.7%
COc1ccc(-c2cc(-c3cccnc3)nc3sc4c(N)c(C(C)=O)c(-c5ccccc5)nc4c23)cc1OC	75.5%
O=C1OCC2=C1C(c1ccccc1)c1cc3c(cc1N2CCO)OCCO3 (stereo not given)	14.5%
COc1cc(/C=C2\C(=O)N(CCCOc3cc(O)c4c(=O)cc(-c5ccccc5)oc4c3)c3ccccc32)cc(OC)c1O	46.8%
O=CN1N=C(c2cccc(Nc3ccnc4cc(Cl)ccc34)c2)CC1c1ccc(Cl)cc1 (stereo not given)	32.4%
COc1ccc(/C=C/C(c2cc(OC)c(OC)c(OC)c2)n2cncn2)cc1O (stereo not given)	37.5%
Nc1cc(C(=O)O)cc(-n2c(O)c(C=C3N=c4ccccc4=N3)sc2=S)c1	86.7%
CC(=O)c1sc(-c2ccc(F)cc2)cc1O	100%
O=C(/C=C/c1cccc(Oc2ccccc2)c1)c1ccc(Nc2nc(Nc3ccc(F)cc3)nc(Nc3ccc(Cl)cc3)n2)cc1	105%
Clc1ccc(-c2cc(-c3ccccc3)nc(N3CCN(CCCNc4ccnc5cc(Cl)ccc45)CC3)n2)cc1	51%
Cc1oc(-c2ccc(Cl)cc2)nc1C1=NN(C(=O)c2ccncc2)C(c2ccccc2)C1 (stereo not given)	72.9%
O=C1/C(=C/c2cccc(Br)c2)COc2ccc(O)cc21	42.6%
CC(C)(C)OC(=O)CN1CCc2c(sc3ncnc(N4CCN(c5ccc(F)cc5)CC4)c23)C1	68.4%
Cc1cc(C(=O)CCCC(=O)c2cc(C)c(O)c(C)c2)cc(C)c1O	96.8%
Cc1cc(NCCCNc2ccnc3cc(Cl)ccc23)nc(Nc2ccc(C(=O)N3CCCCC3)cc2)n1	-71.2% (active)
CS(=O)(=O)Nc1cc(-c2ccc3ncnc(Nc4ccc5c(cnn5Cc5ccccc5F)c4)c3c2)cnc1Cl	19.4%
